Bioassay records as filed in PubChem.
Most compounds without a hit are left out; they make up all but 19% or so of the library.
IL1B secr inh: blocks inflammasome-driven IL-1 beta release; THP-1 LPS/ATP IL-1B secretion, AlphaLISA, 16 h; hits give low values; activity change, % at 57.5 µM; 360,000 tested, 4.7% active; in the data active = activity change below about -50%; inconclusive = mostly about -30% to -49%; note: % is set by controls: 0 for no effect and ±100 for the full control effect
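THP-1 cells pretreated 1 hr with compounds (up to 57.5 uM final), then stimulated with LPS (250 ng/mL final) plus ATP (1.25 mM final); secreted IL-1B measured by AlphaLISA after 16 hr, decreased signal indicating inhibition.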
DT40 TDP1 no CPT: qHTS for Inhibitors of human tyrosyl-DNA phosphodiesterase 1 (TDP1): qHTS in cells in absence of CPT | 420,000 tested, 15% active | AID 686978, 2013 | Potency, µM (doses to about 46.2 µM), inactives show top-dose activity change, negative = growth inhibition, hits mostly inhibitors | DT40 Tdp1-/- hTDP1 cells, no CPT, ATP luminescence, 48 h; note: potency is the fitted concentration of half-maximal effect; % is set by controls: 0 for no effect and ±100 for the full control effect; nearly all actives have a fitted effect of over 55% in size
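Chicken DT40 Tdp1-/- cells complemented with human TDP1, screened without camptothecin (DMSO vehicle only), 400 cells/well. Compounds pin-transferred, cells incubated at 37 °C for at least 48 hr. Growth read as ATP-dependent luminescence (CellTiter-Glo, 30 min at RT).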
BCR signal inh: inhibitors of chronic active B-cell receptor signaling | ABC-DLBCL IkBa-CBG/CBR reporter, luminescence ratio, 4 h | Potency, µM (highest dose often 46.1 µM), for inactives: at the highest dose activity change, negative = inhibition, actives largely listed as inhibitors | 340,000 tested, 0.05% active; active = well fitted inhibition curve with a large enough effect in the signal ratio, with a control signal flat, not every such curve was filed as active; inconclusive = small, poorly fitted or top-dose-only effect, or effect the other way, or a change in a side signal; the % refers to the signal ratio;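 note: potency is the fitted concentration of half-maximal effect; plate controls were basal doxycycline-induced cells for no effect and cells given 10 µM MG132 for full effect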
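Cell line TMD8 (human ABC DLBCL), stably expressing tet-inducible CBG68-IkBa fusion and CBR; IMDM/0.5% FBS; cpd up to 46 uM; dox induction, 4 h, 37C/5% CO2; dual luminescence; green/red ratio; MG132 control.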
SW480 rerep: inducers of DNA re-replication in SW480 colon cancer cells; Potency, µM (titrated, usually from 46.1 µM), for inactives: at the highest dose re-replication activation, actives largely listed as activators; SW480 DNA re-replication, Hoechst DNA content imaging, 48 h; AID 624297; 340,000 tested, 1.8% active; note: potency is the fitted concentration of half-maximal effect; % of control where 0% means no effect; nearly all actives have a fitted effect of over 55% in size
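Cells (250 per well) received 23 nL compound or DMSO by pin tool and were kept 48 hr at 37 C, 5% CO2. Nuclei were then stained with Hoechst for 40 min and scanned for DNA content.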
MCF10A rerep: inducers of DNA re-replication in MCF 10A breast cells; MCF 10A DNA re-replication, Hoechst nuclear intensity, 48 h; 350,000 tested, 2.9% active; Potency, µM (series often up to 46.1 µM), without a hit: at the top dose activity, positive = re-replication, most hits filed as activators; AID 624296; note: potency is the fitted concentration of half-maximal effect; % of control where 0% means no effect; nearly all actives have a fitted effect of over 50% in size
TDP1 cell CPT: growth inhibition of DT40 Tdp1-/-;hTDP1 cells with camptothecin (screen for TDP1 inhibitors); Potency, µM (series often up to 46.2 µM), for inactives: top-dose activity change, negative = growth inhibition, usual class: inhibitors; chicken DT40 Tdp1-/-;hTDP1 cells + 20 nM CPT, ATP luminescence, 48 h; AID 686979; 420,000 tested, 12% active; note: potency is the fitted concentration of half-maximal effect; % is set by controls: 0 for no effect and ±100 for the full control effect; nearly all actives have a fitted effect of over 55% in size
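Chicken DT40 Tdp1-/- cells complemented with human TDP1, 400 cells/well, exposed to compounds plus 20 nM camptothecin for at least 48 h at 37 C; viability read as ATP content by CellTiter-Glo luminescence.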
An asterisk follows results filed as active; ? = inconclusive; nt = not tested or not shown; [ ] = another dose, or the depositor's remark. Unless noted, calls come from the whole dose curve; as a rule, active = well fitted curve in the direction sought with a large enough effect; inconclusive = small, poorly fitted or top-dose-only effect, or another doubt; inactive = no such curve, though single readings can be large; an effect the other way counts as inactive or inconclusive.

SMILES | IL1B secr inh | DT40 TDP1 no CPT | BCR signal inh | SW480 rerep | MCF10A rerep | TDP1 cell CPT
COCCNC(=O)NC1(C(F)(F)F)Oc2ccc(Cl)cc2O1 (configuration not stated) | 0.0 | 13µM* | ? | 3.1% | 15.2% | 18.4µM*
CCC(C)NC(=O)c1c(N)n(/N=C/c2ccccn2)c2nc3ccccc3nc12 (configuration not stated) | -83.0* | 20.6µM* | ? | 16.4µM* | ? | 20.6µM*
COc1ncc2nc(-c3ccccc3)c(=O)n(CCC#N)c2n1 | nt | -12.7% | nt | nt | nt | -10.8%
Cc1ccc(OCCn2cnc3c2c(=O)n(C)c(=O)n3C)cc1 | 39.3 | ? | -7.8% | ? | 2.8% | ?
Cc1ccc(Cl)cc1Nc1nn2c(=O)c3ccc(C(=O)NCc4ccc(F)cc4)cc3nc2s1 | nt | 4.61µM* | nt | nt | nt | 2.06µM*
CS(=O)(=O)N(Cc1ccc(Cl)cc1)c1ccc(C(=O)NCc2ccccn2)cc1 | -21.2 | -12.6% | -0.7% | 0.6% | -1.1% | -21.1%
CCc1ccc(C(=O)c2cn(CC(=O)NCc3ccc(C)cc3)c3nc(C)ccc3c2=O)cc1 | nt | 1.1% | nt | nt | nt | -7.9%
CN(CC(=O)Nc1cccc(F)c1)C(=O)c1ccccc1Sc1ccccc1C#N | -20.6 | ? | 0.9% | ? | 3.2% | ?
Cc1ccc(Cl)cc1NC(=O)C(Cc1ccccc1)N1C(=O)C2C3CCC(C3)C2C1=O (configuration not stated) | -7.5 | 14.6µM* | -6.2% | 10.0% | 20.6% | ?
Cc1cc(C)cc(NC(=O)c2cc(S(=O)(=O)NCc3ccco3)ccc2F)c1 | ? | 11.2µM* | ? | ? | ? | ?
COCC(=O)N1CCC(Oc2ccc(C(=O)N3CCCCCCC3)cc2)CC1 | 15.4 | 13µM* | 1.7% | -2.9% | 3.8% | ?
Cc1cccc(-c2ccc3ncnc(NCc4cc(C)cs4)c3c2)c1 | nt | nt | -16.3% | nt | nt | nt
COc1cc2[nH]c(=S)nc(NCc3cccs3)c2cc1OC | -5.8 | 23.1µM* | ? | -12.9% | -13.9% | -29.0%
COc1ccc(-n2c(N3CCN(C)CC3)nc3sc4c(c3c2=O)CCCCC4)cc1 | -12.6 | 14.6µM* | 0.9% | 5.9% | 23.8% | 23.1µM*
CC(C)(C)c1ccc(-c2csc(NNC3=NCCCCC3)n2)cc1 | -61.4* | -89.7% | ? | ? | ? | ?
CCOc1ccc(-c2cc(C(=O)NCc3cc(OC)cc(OC)c3)[nH]n2)c(C)c1 | -7.7 | ? | nt | nt | nt | 20.6µM*
NS(=O)(=O)c1ccc(CCNC(=O)C2CCN(S(=O)(=O)c3cnc[nH]3)CC2)cc1 | 1.3 | -11.4% | -4.1% | ? | 20.6µM* | -5.7%
O=C(CSc1nnc(CNC(=O)c2cccs2)o1)Nc1ccc(F)cc1F | 25.4 | 18.7% | -1.8% | -5.4% | -0.1% | -6.7%
CCCCCc1c(C)[nH]c2nc3ccccc3n2c1=O | 22.2 | -13.2% | 10.0% | -5.4% | 14.7% | 14.1%
CC(C)OCCCNC(=O)c1nn(C)c2c1CSc1ccccc1-2 | nt | 20.6µM* | nt | nt | nt | ?
Cc1ccccc1NC(=O)C(=O)Nc1ccccc1C | -8.6 | -4.0% | ? | -0.6% | -3.8% | -28.3%
CCC1(c2ccccc2)NC(=O)N(CC(=O)N(CC(=O)Nc2ccccc2C(F)(F)F)Cc2ccco2)C1=O (configuration not stated) | -12.6 | -12.8% | -14.4% | -4.2% | 15.3% | -10.7%
CC1CC(C)CN(CCCNC(=O)C2CCCN(c3ncnc4c3nc3n4CCCCC3)C2)C1 (configuration not stated) | -3.4 | -13.2% | -3.1% | 5.6% | -2.7% | -2.1%
COc1ccc(CN2CCN(Cc3cccc(Oc4ccccc4)c3)CC2)c(OC)c1OC | -89.0* | ? | -12.6% | 8.8% | 22.9% | ?
COC(=O)C1=C(C)NC(C)=C(C(=O)OC(C)(C)CN(C)CCC(c2ccccc2)c2ccccc2)C1c1cccc([N+](=O)[O-])c1 (configuration not stated) | nt | 8.41µM* | nt | 11.9µM* | 14.9% | 8.41µM*
SMILES | IL1B secr inh | DT40 TDP1 no CPT | BCR signal inh | SW480 rerep | MCF10A rerep | TDP1 cell CPT
Cc1cccc(/C=C/c2cccs2)n1 | nt | 0.631µM* | nt | nt | nt | 1.12µM*
COc1ccc(-c2nc3ccc(Br)cn3c2Cc2ccccc2)cc1OC | -11.0 | ? | nt | nt | nt | ?
COc1ccc(NC(=O)C(c2ccc(C(F)(F)F)cc2)n2c(=O)c(-c3ccco3)nc3ccccc32)cc1 (configuration not stated) | -19.2 | ? | nt | nt | nt | ?
COc1ccc(NC(=O)COC(=O)Cn2cnc3ccccc32)cc1 | 0.0 | -10.6% | -2.4% | -0.1% | -5.7% | -17.6%
COc1ccc(CCNC(=O)c2cc(=O)c3cc(C)ccc3o2)cc1 | 0.6 | 13µM* | 3.2% | 18.0% | -0.3% | 23.1µM*
Cc1ccc(CN2CCN(CC(=O)N/N=C/c3ccc(C)o3)CC2)cc1 | -12.0 | ? | -1.6% | 20.3% | -4.2% | -15.2%
Cc1ccc(CCNS(=O)(=O)c2ccc3c(c2)C(C(C)C)C(=O)N3)cc1 (configuration not stated) | nt | 20.6µM* | nt | nt | nt | ?
COc1ccc(-c2nc3ccc(Cl)cn3c2Cc2ccccc2)cc1OC | -27.2 | ? | nt | nt | nt | -21.1%
COc1ccccc1CNc1nc(NCCOc2ccccc2Cl)c2sccc2n1 | -85.6* | 11.6µM* | nt | nt | nt | 10.3µM*
COc1ccc(C(C(=O)NC2CCCCC2)N(C(=O)CCl)c2ccc(C)cc2)cc1 (configuration not stated) | -106.4* | 1.64µM* | 0.2% | 2.59µM* | 29.7% | 1.84µM*
O=C(Nc1ccc2c(c1)CCCN2C(=O)c1cccs1)c1cccc(C(F)(F)F)c1 | nt | 9.2µM* | nt | nt | nt | 13µM*
COc1cc(CNC(=O)c2cc(-c3cc(OC)ccc3Cl)n[nH]2)cc(OC)c1 | 52.7 | -22.4% | nt | nt | nt | ?
O=S(=O)(Nc1nccs1)c1ccc(F)cc1 | 5.9 | -1.2% | 13.1% | 15.8% | 2.31µM* | 1.7%
Cc1cc(C)nc(SCC(=O)Nc2ccc(S(=O)(=O)NCCO)cc2)n1 | -6.4 | -16.8% | -43.7% | 1.9% | 7.4% | 1.1%
Cc1ccc(NS(=O)(=O)c2c(C)[nH]c(C)c2C(=O)N2CCCCC2)cc1F | -20.9 | -4.0% | 0.0% | 1.3% | 3.6% | ?
COc1ccc(-c2cn[nH]c2-c2ccc(OCc3ccccc3)cc2O)cc1OC | -101.1* | 18.4µM* | ? | ? | ? | 16.4µM*
CC(C)[n+]1ccn(C2=C([O-])c3ccccc3C(=O)/C2=N\S(=O)(=O)c2ccccc2)c1 | nt | 18.4µM* | ? | ? | 4.8% | ?
CCCCCn1nnnc1C1(C)CCC(=O)N1Cc1ccco1 (configuration not stated) | 15.1 | -21.2% | nt | nt | nt | ?
Cc1ccc(Nc2nc3ccccc3[nH]2)nc1 | -52.9* | 16.4µM* | ? | 15.6% | 9.9% | ?
